Assay results taken from PubChem BioAssay AID743149 (Broad Institute, 2013).
Entries with a potency or affinity are not part of this list. Calls of active or inactive are those of the source. The rule behind the calls is not given here.

Assay: OV-90 cell viability loss – plate reader, dry powder, SA8, PAX8 inhibitor project, dose response (AID 743149)
Conditions: OV-90 ovarian cancer cells; series mostly up to 35 µM; activity change, negative = cytotoxicity: at the top concentration

SMILES | activity change, negative = cytotoxicity
CCN(CC(=O)Nc1c(F)cccc1F)C(=O)c1cc(S(=O)(=O)N(C)C)ccc1N1CCCC1 | 8.98% [at 50 µM] (inactive)
N#C[C@@H]1[C@@H](c2ccc(C#Cc3ccccc3F)cc2)[C@H](CO)N1C(=O)C1CCCCC1 | -43.7% (inactive)
C[C@@H]1CN([C@H](C)CO)C(=O)CCCn2cc(nn2)CO[C@H]1CN(C)C(=O)Nc1ccc(-c2cccs2)cc1 | 18% (inactive)
O=C(CN1C(=O)c2ccccc2S1(=O)=O)c1ccc(Cl)cc1Cl | 31.7% [at 50 µM] (inactive)
Cc1ccc(S(=O)(=O)Nc2ccc3c(c2)C(=O)N([C@H](C)CO)C[C@@H](C)[C@H](CN(C)Cc2ccc(C(F)(F)F)cc2)OCCCC[C@H](C)O3)cc1 | -30.4% (inactive)
C[C@H](CO)N1C[C@H](C)[C@@H](CN(C)S(=O)(=O)c2ccc(-c3ccccc3)cc2)OCc2cn(nn2)CCCC1=O | 14.8% (inactive)
COc1cccc(C#Cc2ccc([C@@H]3[C@H](C#N)N(C(=O)c4ccccn4)[C@H]3CO)cc2)c1 | -24.5% (inactive)
O=C(Nc1ccc(OCC(F)(F)C(F)F)c(C(F)(F)F)c1)c1ccccc1O | 14.1% [at 50 µM] (inactive)
O=C1/C(=C/c2ccccc2)SC(=S)N1CC(=O)N1CCCCC1c1cccnc1 (stereo unspecified) | 36.8% [at 50 µM] (inactive)
O=C1/C(=C/c2cccc(Br)c2)SC(=S)N1CCC(=O)N(CCO)c1ccccc1 | -27% [at 50 µM] (inactive)
Cc1ccccc1OCC(=O)Nc1cccc(C(=O)O)c1 | 22.8% [at 50 µM] (inactive)
O=C(CN1C(=O)c2ccccc2S1(=O)=O)c1ccccc1Cl | 3.21% [at 50 µM] (inactive)
N#C[C@H]1[C@@H](c2ccc(C#Cc3cccc(F)c3)cc2)[C@@H](CO)N1C(=O)C1CCCC1 | 10.2% (inactive)
N#C[C@@H]1[C@@H](c2ccc(C3=CCCCC3)cc2)[C@@H](CO)N1C(=O)NC1CCCCC1 | 6.88% (inactive)
COCC(=O)N1[C@H](CO)[C@H](c2ccc(-c3cccnc3)cc2)[C@@H]1C#N | 13.5% (inactive)
O=C1/C(=C/c2ccccc2F)SC(=S)N1CC(=O)N1CCCCC1c1cccnc1 (stereo unspecified) | -23% [at 50 µM] (inactive)

SMILES | activity change, negative = cytotoxicity
C[C@H](CO)N1C[C@H](C)[C@@H](CN(C)S(=O)(=O)c2ccc(Cl)cc2)OCCCC[C@H](C)Oc2ccc(NS(=O)(=O)c3ccccc3)cc2C1=O | -43.1% (inactive)
CCCC#Cc1ccc([C@@H]2[C@@H](C#N)N(S(=O)(=O)c3cccc(F)c3)[C@H]2CO)cc1 | 2.97% (inactive)
COc1cccc(C#Cc2ccc([C@@H]3[C@@H](C#N)N(C(=O)C4CCCCC4)[C@H]3CO)cc2)c1 | -11.9% (inactive)
C[C@H](CO)N1C[C@H](C)[C@@H](CN(C)Cc2ccc(-c3ccccc3)cc2)Oc2ccc(NC(=O)C3CC3)cc2CC1=O | 1.99% (inactive)
COc1ccccc1C#Cc1ccc([C@@H]2[C@@H](C#N)N(C(=O)C3CCCCC3)[C@H]2CO)cc1 | -6.03% (inactive)
O=C(NCCc1ccccc1)c1ccc2c(c1)OCCCO2 | -8.48% [at 50 µM] (inactive)
C[C@@H]1CN([C@H](C)CO)C(=O)CCCn2nncc2CO[C@H]1CN(C)Cc1ccc(Oc2ccccc2)cc1 | -0.398% (inactive)
N#C[C@H]1[C@@H](c2ccc(C3=CCCC3)cc2)[C@@H](CO)N1C(=O)NC1CCCCC1 | 6.36% (inactive)
C[C@H](CO)N1C[C@H](C)[C@H](CN(C)C(=O)Nc2ccc(-c3cccs3)cc2)OCc2cnnn2CCCC1=O | 24.2% (inactive)
COc1ccc(S(=O)(=O)Nc2ccc3c(c2)CC(=O)N([C@@H](C)CO)C[C@@H](C)[C@@H](CN(C)Cc2ccc(-c4ccccc4)cc2)O3)cc1 | -6.31% (inactive)
CCCC#Cc1ccc([C@H]2[C@@H](CO)N(C(=O)C3CCCCC3)[C@H]2C#N)cc1 | -38.6% (inactive)
N#C[C@@H]1[C@H](c2ccc(C#CC3CCCC3)cc2)[C@H](CO)N1C(=O)Nc1ccc(F)cc1 | -2.68% (inactive)
C[C@H](CO)N1C[C@H](C)[C@@H](CN(C)Cc2ccc(-c3ccccc3)cc2)Oc2ccc(NS(=O)(=O)c3ccccc3)cc2CC1=O | -47.5% (inactive)
COc1cccc(C#Cc2ccc([C@H]3[C@@H](CO)N(C(=O)C4CCCC4)[C@H]3C#N)cc2)c1 | -21.9% (inactive)
O=C(C[C@H]1CC[C@H]2[C@@H](COC[C@@H](O)CN2S(=O)(=O)c2cccc(Cl)c2)O1)Nc1ccc(-c2ccccc2)cc1 | -8.29% (inactive)
